Laboratory results from PubChem BioAssay.
Values joined by “and” are separate entries in the source; they are usually repeats but may differ in a detail not shown here. Identical values can stand only once. Active and inactive are the calls of the source. Unless noted, no rule for the calls is given here.

System: not listed separately
Assay: circadian clock period modulators, cell-based, LOPAC library, luminescence reporter (AID 2774);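 also: values are relative to mean of DMSO wells on each plate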
Settings: circadian reporter cells, at 7 µM, actives lie on both sides

Structure (SMILES)	period change
COc1cccc(-c2cc(=O)c3ccccc3o2)c1N	-0.07 h (inactive)
O=C1Nc2ccc(I)cc2/C1=C/c1cc(Br)c(O)c(Br)c1	-0.055 h (inactive)
O=C(O)C1CCCN(CCC=C(c2ccccc2)c2ccccc2)C1 (configuration not stated)	0.005 h (inactive)
O=C1NC(=O)C(c2ccccc2[N+](=O)[O-])=C1Nc1ccc(O)c(Cl)c1	0.15 h (inactive)
CCOC(=O)C1=C(C)NC(=S)NC1c1cccc(O)c1 (configuration not stated)	0.16 h (inactive)
CCC(C)N(C)C(=O)c1cc2ccccc2c(-c2ccccc2Cl)n1 (configuration not stated)	0.03 h (inactive)

System: not listed separately
Assay: hESC survival regulators, cell-based (AID 493140);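 also: cells exposed to compounds for four days before counting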
Settings: human embryonic stem cell survival screen; stronger effect = higher value

Structure (SMILES)	survival
COc1cccc(-c2cc(=O)c3ccccc3o2)c1N	106 (inactive)
O=C1Nc2ccc(I)cc2/C1=C/c1cc(Br)c(O)c(Br)c1	109 (inactive)
CCCCC[C@H](O)/C=C/[C@H]1[C@H](O)CC(=O)[C@@H]1C/C=C\CCCC(=O)O	66.5 (inactive)

System: not listed separately
Assay: liver-stage malaria parasite growth inhibition, primary screen, cell-based, HepG2, luciferase luminescence, HepG2 viability (AID 624349; in the data active = parasite load remaining mostly below about 12%, no sharp cut-off; inactive = mostly above about 10%;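 also: 100% = mean of DMSO negative control wells on the same plate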)
Settings: P. berghei liver stage in HepG2, luciferase luminescence, concentration not given here; parasite load remaining: stronger effect = lower value; viability: measured here: HepG2 viability without parasites

Structure (SMILES)	parasite load remaining	viability [%]
CC[C@H](NC(C)C)[C@H](O)c1ccc(O)c2[nH]c(=O)ccc12	42.5% (inactive)	102
COc1cccc(-c2cc(=O)c3ccccc3o2)c1N	29.3% (inactive)	68.4
O=Nc1c(-c2c(O)[nH]c3cc(Br)ccc23)[nH]c2ccccc12	17.4% (inactive)	92.7
CS(=O)c1ccc(-c2nc(-c3ccc(F)cc3)c(-c3ccncc3)[nH]2)cc1 (configuration not stated)	28.5% (inactive)	76.8
O=c1cc(-c2cccc3c2Sc2ccccc2S3)oc(N2CCOCC2)c1	39.8% (inactive)	161
COc1nccc(-c2c(-c3ccc(F)cc3)ncn2C2CCC(O)CC2)n1 (configuration not stated)	41% (inactive)	82.3
Oc1ccc2ccccc2c1SSc1c(O)ccc2ccccc12	35.3% (inactive)	87.1
CN1C(=O)C(Cc2c[nH]c3ccccc23)NC1=S (configuration not stated)	48.6% (inactive)	96.5
Nc1ncnc2nc(-c3ccc(N4CCOCC4)nc3)cc(-c3cccc(Br)c3)c12	57.8% (inactive)	155
NC(=O)c1ccc2[nH]ccc2c1	32.8% (inactive)	70.2
Cc1cc(I)ccc1Nc1c(C(=O)NOCC2CC2)cc(F)c(F)c1F	55.5% (inactive)	67.8
CCCCC[C@H](O)/C=C/[C@H]1[C@H](O)CC(=O)[C@@H]1C/C=C\CCCC(=O)O	43.5% (inactive)	99.5

System: not listed separately
Assay: kinase inhibitors against Plasmodium liver-stage infection, cell-based, known kinase inhibitor set, luminescence, hepatoma host viability (AID 624392);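 also: infected cells incubated roughly two days before readout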
Settings: Plasmodium liver stage in hepatoma cells, luciferase luminescence, concentration not given here; liver cell % of control: measured here: host liver cell viability; parasite % of control: stronger effect = lower value

Structure (SMILES)	parasite % of control	liver cell % of control
CS(=O)c1ccc(-c2nc(-c3ccc(F)cc3)c(-c3ccncc3)[nH]2)cc1 (configuration not stated)	20.8% (inactive) and 18.7% (inactive) and 25.5% (inactive)	87.6% and 90.6% and 97.1%
NC(=O)c1ccc2[nH]ccc2c1	221% (inactive) and 164% (inactive) and 74.7% (inactive)	92.5% and 90.8% and 97.8%
O=C(O)c1ccc(-c2c[nH]c3ncc(-c4ccccc4)cc23)cc1C1CCCC1	0.113% (active)	92%

System: Hepatitis C virus NS3 helicase
Assay: HCV NS3 helicase inhibitors, primary screen, biochemical, fluorescence polarization, LOPAC1280 library (AID 687035; in the data active = inhibition above about 37%)
Settings: Purified HCV NS3 helicase, Cy5-dT15 ssDNA binding fluorescence polarization; stronger effect = higher value; concentration not given here

Structure (SMILES)	inhibition
COc1cccc(-c2cc(=O)c3ccccc3o2)c1N	-1% (inactive)
O=Nc1c(-c2c(O)[nH]c3cc(Br)ccc23)[nH]c2ccccc12	2% (inactive)
O=C(O)CCc1ccc(NCc2cccc(Oc3ccccc3)c2)cc1	0% (inactive)
Oc1ccc2ccccc2c1SSc1c(O)ccc2ccccc12	3% (inactive)
O=C(O)C1CCCN(CCC=C(c2ccccc2)c2ccccc2)C1 (configuration not stated)	-1% (inactive)
Nc1ncnc2nc(-c3ccc(N4CCOCC4)nc3)cc(-c3cccc(Br)c3)c12	-6% (inactive)
O=C1NC(=O)C(c2ccccc2[N+](=O)[O-])=C1Nc1ccc(O)c(Cl)c1	-2% (inactive)
NC(=O)c1ccc2[nH]ccc2c1	0% (inactive)
CCC(C)N(C)C(=O)c1cc2ccccc2c(-c2ccccc2Cl)n1 (configuration not stated)	0% (inactive)

System: not listed separately
Assay: Cy5 fluorescence quenching or enhancement artefacts, artefact control for HCV NS3 helicase inhibitor project, biochemical, LOPAC1280 (AID 687037)
Settings: Cy5-DNA-NS3h complex fluorescence interference counterscreen

Structure (SMILES)	fluorescence ratio (interference)
COc1cccc(-c2cc(=O)c3ccccc3o2)c1N	1 (inactive)
O=Nc1c(-c2c(O)[nH]c3cc(Br)ccc23)[nH]c2ccccc12	0.9 (inactive)
O=C(O)CCc1ccc(NCc2cccc(Oc3ccccc3)c2)cc1	1 (inactive)
Oc1ccc2ccccc2c1SSc1c(O)ccc2ccccc12	1 (inactive)
O=C(O)C1CCCN(CCC=C(c2ccccc2)c2ccccc2)C1 (configuration not stated)	0.9 (inactive)
Nc1ncnc2nc(-c3ccc(N4CCOCC4)nc3)cc(-c3cccc(Br)c3)c12	0.9 (inactive)
O=C1NC(=O)C(c2ccccc2[N+](=O)[O-])=C1Nc1ccc(O)c(Cl)c1	1 (inactive)
NC(=O)c1ccc2[nH]ccc2c1	1 (inactive)
CCC(C)N(C)C(=O)c1cc2ccccc2c(-c2ccccc2Cl)n1 (configuration not stated)	1 (inactive)

System: Aerobactin synthetase IucA (Klebsiella pneumoniae)
Assay: IucA aerobactin synthetase inhibitors, biochemical, Tocris library, absorbance (AID 1345561);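 also: 100% = enzyme without compound and 0% = no enzyme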
Settings: purified IucA enzyme assay, absorbance (OD) read-out; stronger effect = lower value; concentration not given here

Structure (SMILES)	remaining activity
CC[C@H](NC(C)C)[C@H](O)c1ccc(O)c2[nH]c(=O)ccc12	95.2% (inactive)
COc1cccc(-c2cc(=O)c3ccccc3o2)c1N	102% (inactive)
COc1cc2nccc(Oc3ccc(NC(=O)Nc4ccc(F)cc4F)c(F)c3)c2cc1OC	115% (inactive)
O=Nc1c(-c2c(O)[nH]c3cc(Br)ccc23)[nH]c2ccccc12	107% (inactive)
O=c1[nH]nc(Sc2ncc([N+](=O)[O-])s2)n1-c1ccc2c(c1)OCCO2	125% (inactive)
N[C@H](CSC(c1ccccc1)(c1ccccc1)c1ccccc1)C(=O)O	104% (inactive)
CS(=O)c1ccc(-c2nc(-c3ccc(F)cc3)c(-c3ccncc3)[nH]2)cc1 (configuration not stated)	113% (inactive) and 119% (inactive)
O=c1cc(-c2cccc3c2Sc2ccccc2S3)oc(N2CCOCC2)c1	94.8% (inactive)
COc1nccc(-c2c(-c3ccc(F)cc3)ncn2C2CCC(O)CC2)n1 (configuration not stated)	92.5% (inactive)
CCc1c2c(nc3ccc(O)cc13)-c1cc3c(c(=O)n1C2)COC(=O)[C@]3(O)CC	107% (inactive)
CCOc1cc(C(=O)Nc2ccc(Cl)c(-c3nc4ccccc4[nH]3)c2)cc(OCC)c1OCC	119% (inactive)
O=C(O)CCc1ccc(NCc2cccc(Oc3ccccc3)c2)cc1	92.7% (inactive)
Oc1ccc2ccccc2c1SSc1c(O)ccc2ccccc12	112% (inactive)
CC(Oc1ccc(O)cc1)(P(=O)(O)O)P(=O)(O)O	115% (inactive)
CCN(CC)CCCC(C)Nc1nc(C)cc(Nc2ccc3nc(C)cc(N)c3c2)n1 (configuration not stated)	104% (inactive)
CN1C(=O)C(Cc2c[nH]c3ccccc23)NC1=S (configuration not stated)	89.8% (inactive)
COc1ccc([C@@H]2CNC(=O)C2)cc1OC1CCCC1	102% (inactive)
O=C1Nc2ccc(I)cc2/C1=C/c1cc(Br)c(O)c(Br)c1	117% (inactive)
O=C(O)C1CCCN(CCC=C(c2ccccc2)c2ccccc2)C1 (configuration not stated)	104% (inactive)
CCOc1ccc(Nc2nc(-c3c(C)nc4ccccn34)cs2)cc1	103% (inactive)

Structure (SMILES)	remaining activity
Nc1ncnc2nc(-c3ccc(N4CCOCC4)nc3)cc(-c3cccc(Br)c3)c12	93.4% (inactive)
O=C1NC(=O)C(c2ccccc2[N+](=O)[O-])=C1Nc1ccc(O)c(Cl)c1	112% (inactive)
Fc1ccc(Cl)cc1-c1nc(Nc2ccncc2)c2nccnc2n1	110% (inactive)
Cc1cc(NC(=O)Nc2ccc(N(C)C)cc2)c2cc(F)cc(F)c2n1	98.2% (inactive)
Cc1ccc(/C=N/NC(=O)c2ccccc2Oc2ccccc2)o1	79% (inactive)
O=C(O)c1ccc2cc(-c3ccc(O)c(C45CC6CC(CC(C6)C4)C5)c3)ccc2c1	120% (inactive)
COc1cc(OC)c(NC(=O)Nc2cc(C)on2)cc1Cl	101% (inactive)
NC(=O)c1ccc2[nH]ccc2c1	89.5% (inactive)
Cc1[nH]c(/C=C2\C(=O)Nc3ccccc32)c(C)c1CCC(=O)O	95.9% (inactive)
CCOC(=O)C1=C(C)NC(=S)NC1c1cccc(O)c1 (configuration not stated)	109% (inactive)
CCOC(=O)C1=C(N)Oc2ccc(Br)cc2C1C(C#N)C(=O)OCC (configuration not stated)	92.3% (inactive)
Cc1cc(I)ccc1Nc1c(C(=O)NOCC2CC2)cc(F)c(F)c1F	104% (inactive)
COc1ccc(CCN(C)CCCOc2ccc(S(=O)(=O)c3c(C(C)C)c4ccccc4n3C)cc2)cc1OC	115% (inactive)
CCC(C)N(C)C(=O)c1cc2ccccc2c(-c2ccccc2Cl)n1 (configuration not stated)	91.6% (inactive)
COC1CCC(C(=O)c2ccc3nc4c(cc3c2)CCCO4)CC1 (configuration not stated)	99.8% (inactive)
O=C(O)c1ccc(-c2c[nH]c3ncc(-c4ccccc4)cc23)cc1C1CCCC1	108% (inactive)
CC(C)[C@H](CO)Nc1nc(Nc2ccc(C(=O)O)c(Cl)c2)c2ncn(C(C)C)c2n1	110% (inactive)
CCCCC[C@H](O)/C=C/[C@H]1[C@H](O)CC(=O)[C@@H]1C/C=C\CCCC(=O)O	127% (inactive)
N#Cc1c(O)c2c(-c3ccc(-c4ccccc4O)cc3)csc2[nH]c1=O	103% (inactive)
O=c1[nH]c(-c2ccc(C(F)(F)F)cc2)nc2c1CSCC2	117% (inactive)
